Only a selection was taken, and hits are over-represented in it overall.
LDHA inh = inhibitors of human lactate dehydrogenase A. P00338. purified LDHA, NADH/diaphorase-resazurin fluorescence; stronger effect = lower value. activity change, % (values are at about 110 or 230 µM). 0.15% of 480,000 active. AID 1347041; in the data active means activity change below about -30%; inconclusive means mostly about -25% to -30%;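 further: plate controls were DMSO wells for no effect and wells without enzyme for full effect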
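LDH5 2 nM; NADH 0.06 mM, pyruvate 0.2 mM; 200 mM Tris pH 7.4, EDTA, Tween-20; 5 min RT. Detection: diaphorase 0.133 mg/mL + resazurin 37 µM, fluorescence ex540/em590 at 0 and 20 min; normalized to enzyme-free and DMSO wells.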
RGS4 inhibitor = blocks human RGS4-accelerated GTP hydrolysis. AID 504845. Transcreener GDP fluorescence polarization, RGS4-accelerated GTP hydrolysis. Potency, µM (top dose mostly 114 µM), inactives show at the top dose activity change, negative = inhibition, usual class: inhibitors. 0.039% of 390,000 active; further: potency means the concentration at half of the fitted maximal effect; on the % scale 0 is the no-effect control and ±100 the full control effect; nearly all actives have a fitted effect of over 75% in size
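MLSMR compounds (23 nl, pin-transferred) preincubated 10 min at room temperature with a 500nM (2x) first reagent, then RGS4 at 900nM (2x) plus Transcreener GDP mix added; fluorescence polarization (620/688 nm) read before and after 90 min at 30 °C.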
mIDH1 inhibitor = blocks human mutant IDH1 R132H enzyme. O75874. IDH1-R132H enzyme, NADPH consumption, diaphorase/resazurin fluorescence. Potency, µM (doses to about 76.6 µM), for the others: at the highest dose activity change, negative = inhibition, hits mostly inhibitors. 0.093% of 390,000 active. AID 602179; further: potency means the concentration at half of the fitted maximal effect; on the % scale 0 is the no-effect control and ±100 the full control effect; nearly all actives have a fitted effect of over 65% in size
Target sequence (O75874 whole entry R132H, stated change not applied): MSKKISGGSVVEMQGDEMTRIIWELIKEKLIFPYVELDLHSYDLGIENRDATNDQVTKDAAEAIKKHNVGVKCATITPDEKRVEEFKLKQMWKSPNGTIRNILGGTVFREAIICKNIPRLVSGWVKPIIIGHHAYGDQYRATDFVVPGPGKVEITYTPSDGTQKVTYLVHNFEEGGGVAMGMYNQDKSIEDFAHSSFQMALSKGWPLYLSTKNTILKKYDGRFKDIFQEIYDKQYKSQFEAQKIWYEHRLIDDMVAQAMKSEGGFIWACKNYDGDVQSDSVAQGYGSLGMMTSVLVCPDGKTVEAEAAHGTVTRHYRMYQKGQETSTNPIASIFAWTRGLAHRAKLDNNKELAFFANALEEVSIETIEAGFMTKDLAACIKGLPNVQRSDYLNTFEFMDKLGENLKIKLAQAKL
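IDH1-R132H (0.5 ug/mL) preincubated 30 min with compound, then NADPH (0.016 mM) and alpha-KG (2 mM) added; 80 min at RT, pH 7.5. Remaining NADPH coupled via diaphorase/resazurin to fluorescence (540/590 nm); concentration-response curves normalized to no-enzyme control.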
ASM inhibitor = inhibitors of human secretory acid sphingomyelinase; Potency, µM (doses to about 57.5 µM), without a hit: at the highest dose activity change, negative = inhibition, usual class: inhibitors; 0.006% of 340,000 active; AID 504937; P17405; placental ASM, HMU-PC fluorogenic substrate, 60 min; further: potency means the concentration at half of the fitted maximal effect
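Human placenta-derived ASM preincubated with compound 10 min at room temperature, then reacted with 9 uM (final) fluorogenic HMU-PC substrate for 60 min at 37 C. Stop solution raises pH to 10; fluorescence read at Ex 386/Em 447 nm.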
ClpP mod = qHTS Assay for Activators of ClpP | purified B. subtilis ClpP, FRET peptide cleavage, 20 min | Potency, µM (titrated, usually from 57.5 µM), for inactives: top-dose activity change, negative = active | 1.9% of 340,000 active | AID 651965, 2013; active means well fitted falling curve with a large enough effect; inconclusive means small, poorly fitted or top-dose-only effect; inactive means no such curve, though single readings can be large or run the other way; further: potency means the concentration at half of the fitted maximal effect; the source files actives as falling curves though it sought activators and does not explain the sign; nearly all actives have a fitted effect of over 65% in size
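Buffer: 100 mM Tris/HCl pH8, 100 mM KCl, 0.05% low protease BSA, 2.5% glycerol, 0.01% Tween-20. ClpP 10 microg/mL final; 20 min RT; delta FRET normalized to ADEP and DMSO controls.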
Mito fusion act = inhibitors of mitochondrial division or activators of mitochondrial fusion. S. cerevisiae fusion-defective mutant growth rescue, CellTiterGlo 48 h. Potency, µM (titrated, usually from 46.1 µM), for inactives: at the top dose growth rescue (activation), actives largely listed as activators. 0.23% of 320,000 active. AID 485298; further: potency means the concentration at half of the fitted maximal effect; % of control where 0% means no effect; nearly all actives have a fitted effect of over 45% in size
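Temperature-sensitive fusion-defective S. cerevisiae (e.g. fzo1-1, mgm1-5) were grown with compound in YPEG medium (3% ethanol, 3% glycerol) for 48 hours at 37C. Growth rescue was measured as viability by CellTiterGlo luminescence after 10 minutes at ambient.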
Active calls of the source: *; ? = inconclusive; . = no result given; [ ] = another dose, or the depositor's remark. Unless noted, the call rests on the fitted dose curve; in most records, active means well fitted curve in the direction sought with a large enough effect; inconclusive means small, poorly fitted or top-dose-only effect, or another doubt; inactive means no such curve, though single readings can be large; an effect the other way counts as inactive or inconclusive.

SMILES	LDHA inh	RGS4 inhibitor	mIDH1 inhibitor	ASM inhibitor	ClpP mod	Mito fusion act
C=CCNCc1sccc1C	4	.	.	.	.	.
CC(C)(C)C(=O)Nc1sc2c(c1-c1nc3ccccc3[nH]1)CCCC2	-5	9%	-2%	22%	22µM*	-3%
COc1cccc(C2CC(c3cccs3)=NN2C(=O)CSc2nc3ccccc3s2)c1OC (stereo not given)	-5	-9%	0%	-1%	28µM*	2%
CCc1ccc(CNC(=O)Cn2c(-c3cccs3)cc3cc(F)ccc32)cc1	0	8%	12%	.	5%	.
COCCN(Cc1cccs1)C(=O)CC1C=CCC1 (stereo not given)	2	.	.	.	.	.
CCOC(=O)c1c(NC(=O)c2ccccc2C)sc2c1CCCC2	5	?	7%	.	32µM*	.
COc1cccc(/C=C2\SC(=S)N(NS(=O)(=O)c3ccc(C)cc3)C2=O)c1OC	.	.	.	.	.	5µM*
COc1cc(C=NNC(=O)c2ccccc2-n2cccc2)ccc1O	6	7%	-3%	0%	20µM*	.
N#Cc1c(N2CCN(C(=O)c3ccco3)CC2)nc(-c2ccccc2)c2c1CCCC2	2	?	1%	230%	14µM*	30%
N#Cc1cccnc1NCCc1coc(-c2ccc(F)cc2)n1	-3	.	.	.	.	.
Cc1ccc(CNC(=O)CN2CCN(c3nccs3)CC2)cc1F	8	.	.	.	.	.
COC(=O)c1ccc(OC)cc1OCc1ccc(C#N)cc1	-1	.	.	.	.	.
CC(C)(C)OC(=O)N/N=C/c1ccccc1OCC(=O)O	-1	.	.	.	.	.
Cn1/c(=N\NC(=O)C2CCCCC2)sc2ccccc21	-7	2%	13%	-2%	14µM*	-6%
Fc1ccc2nc(Nc3nc4cc5c(cc4s3)OCO5)sc2c1	-5	-6%	8%	131%	?	9%
COC(=O)c1[nH]c2cccc(OC)c2c1NC(=O)CCN1CCSCC1	-6	-18%	-3%	-2%	.	-3%
Cc1ccc(CNC(=O)C2CCCN(c3nc4ccccc4n4cccc34)C2)cc1 (stereo not given)	-8	8%	-16%	.	22µM*	.
Cc1cccc(N2CCN(C(=O)Cn3cnc(S(=O)(=O)N4CCOCC4)c3)CC2)c1C	-1	.	.	.	.	.
O=C(Cn1c(-c2cccs2)cc2cc(F)ccc21)NCCCN1CCN(c2ccccc2F)CC1	-8	-7%	-5%	.	32µM*	.
CN(C)C(=O)/C(=C\C=C\c1ccccc1)NC(=O)c1ccccc1	-1	.	.	.	.	.
O=C1/C(=C\c2ccc(O)c(O)c2)SC(=S)N1Cc1ccccc1	13	-44%	?	?	.	13µM*
CCC1CCCCN1S(=O)(=O)c1ccc(NC(=O)c2cccs2)cc1 (stereo not given)	-2	-11%	10%	-12%	-3%	16µM*
CC1=C(C(=O)Nc2ccc(C)cn2)C(c2cnn(C)c2)C2=C(CCCC2=O)N1 (stereo not given)	-7	9%	-4%	308%	6.3µM*	6%
CS(=O)(=O)c1ccc(Sc2nc3ccccc3[nH]2)c([N+](=O)[O-])c1	-10	10%	0%	-3%	-2%	-1%
COc1ccc(-n2c(SCC(=O)Nc3ccc(Br)cc3)nc(O)cc2=O)cc1	-3	-24%	-1%	0%	25µM*	-3%
COc1ccc(OC)c(-c2nnc3n2N=C(c2ccc(OC)c(OC)c2)CS3)c1	0	-15%	.	-2%	.	-11%
COc1ccc(OC)c(NC(=O)c2nc3ccccc3nc2N2CCOCC2)c1	-19	.	.	.	.	.
